Measurements from PubChem BioAssay AID720550 (National Center for Advancing Translational Sciences (NCATS), 2013).
Inconclusive results are not listed. A call without a number means that no potency is given here. Active and inactive are the calls of the source. The call rests on the fitted dose curve; in most records, active means well fitted curve in the direction sought with a large enough effect; inconclusive means small, poorly fitted or top-dose-only effect, or another doubt; inactive means no such curve, though single readings can be large or run the other way.

Test: qHTS for Inhibitors of Bloom's syndrome helicase (BLM): Thiazole Orange DNA Binding Counterscreen for SAR.
Conditions: fluorescence; Potency: Thiazole orange DNA displacement; series mostly up to 57.1 µM
Source text: Human RecQ DNA helicases participate in maintenance of genome stability and DNA repair. While other types of helicases have been explored as targets for drug development, members of the RecQ family have remained less well characterized. Mutations of the Bloom helicase gene have been associated with the rare human genetic disease called Bloom syndrome. […] Moreover, identified inhibitors can be used in cells and animal models to examine the consequences of inhibition on the survival of cancer cells where it has been shown that BLM plays an important role.
A fluorescence-based, biochemical assay in 1536 well format was developed to evaluate inhibition of BLM DNA unwinding activity. This assay was used to screen the MLPCN library. The resulting compounds were subjected to orthogonal and secondary biochemical assays to triage the initial hits, to classify compounds based on mode of action and to derive structure activity relationships (SARs) of candidate effectors. The Thiazole Orange (ThO) DNA binding (TO-binding) is used to eliminate inhibitors that operate via nonspecific DNA binding. This displacement assay is miniaturized for a 1536-well format and utilizes a ThO dye bound to unlabeled DNA. Inactivation or no significant activity is the desired outcome for this assay.
NIH Chemical Genomics Center [NCGC]
NIH Molecular Libraries Probe Centers Network [MLPCN]
Assay Submitter (PI): Opher Gileadi, Structural Genomics Consortium, University of Oxford, UK
Compounds were added to a 4 uL mixture of 50 nM DNA and 100 nM ThO via pintool transfer. The fluorescence signal (excitation 480 nm, emission 530 nm) was measured after 15 min incubation at room temperature using the ViewLux CCD imager.

Structure (SMILES) | Potency
O=C(Nc1ccc(Cl)c(Cl)c1)Nc1ccc(-c2ccncc2)s1 | inactive
COc1ccccc1CNC(=O)Nc1nnc(-c2ccncc2)s1 | inactive
O=C(Nc1ccc(Cl)c(Cl)c1)Nc1nnc(-c2ccncc2)o1 | inactive
O=C(Nc1ccc2c(c1)OCCO2)Nc1nnc(-c2ccncc2)s1 | inactive
O=C(Nc1ccc(Cl)c(Cl)c1)Nc1nnc(-c2ccc(F)cc2)s1 | inactive
O=C(Nc1ccc2ccccc2c1)Nc1cccc(-c2ccncc2)n1 | inactive
O=C(Nc1ccc(N2CCOCC2)c(C(F)(F)F)c1)Nc1nnc(-c2ccncc2)s1 | 4.08 µM (active)
O=C(Nc1cc(C(F)(F)F)cc(C(F)(F)F)c1)Nc1nnc(-c2ccncc2)s1 | inactive
O=C(Nc1ccc(Cl)c(Cl)c1)Nc1ncc(-c2ccncc2)s1 | inactive
O=C(Nc1ccc2ccccc2c1)Nc1nnc(-c2ccc(F)cc2)s1 | inactive
CCCCCCNC(=O)Nc1nnc(-c2ccncc2)s1 | inactive
O=C(Nc1ccc(Cl)c(Cl)c1)Nc1ccnc(-c2ccncc2)n1 | inactive
O=C(Nc1ccc(F)c(C(F)(F)F)c1)Nc1nnc(-c2cccnc2)s1 | inactive
N#Cc1cc(NC(=O)Nc2nnc(-c3ccncc3)s2)ccc1Br | inactive
O=C(Nc1ccc(Cl)c(Cl)c1)N1CCN(c2ccncc2)CC1 | inactive
O=C(Nc1nnc(-c2ccncc2)s1)Oc1ccc2ccccc2c1 | inactive
O=C(Nc1nnc(-c2ccncc2)s1)Nc1cccc2ccccc12 | inactive
O=C(Nc1ccc(-c2cn[nH]c2)c(C(F)(F)F)c1)Nc1nnc(-c2ccncc2)s1 | inactive
O=C(Nc1ccc(Cl)c(Cl)c1)Nc1nnc(Br)s1 | inactive
CC(C)(C)c1ccc(-c2nnc(NC(=O)Nc3ccc4ccccc4c3)s2)cc1 | inactive

Structure (SMILES) | Potency
O=c1c(Nc2ccc(Br)c(Br)c2)c(Nc2nnc(-c3ccncc3)s2)c1=O | 10.2 µM (active)
O=C(Nc1ccc2sccc2c1)Nc1nnc(-c2cccnc2)s1 | inactive
Cc1cc(NC(=O)Nc2nnc(-c3cccnc3)s2)ccc1Cl | inactive
N#Cc1cc(NC(=O)Nc2cccc(-c3ccncc3)n2)ccc1Cl | inactive
O=C(Nc1cccc(C(=O)O)c1)Nc1nnc(-c2ccncc2)s1 | inactive
O=C(Nc1ccc(-n2cncn2)c(C(F)(F)F)c1)Nc1nnc(-c2ccncc2)s1 | inactive
N#Cc1ccc(NC(=O)Nc2nnc(-c3ccncc3)s2)cc1 | inactive
O=C(Nc1ccc2ccccc2c1)Nc1nnc(C2CCCCC2)s1 | inactive
O=C(Nc1ccc(Cl)c(Cl)c1)Nc1nnc(N2CCNCC2)s1 | inactive
N#Cc1cc(NC(=O)Nc2nnc(-c3ccncc3)s2)ccc1Cl | inactive
O=C(Nc1ccc(Cl)c(Cl)c1)Nc1nc(-c2ccncc2)cs1 | inactive
O=C(Nc1ccc2ccccc2c1)Nc1nnc(-c2ccccc2)s1 | inactive
c1ccc2[nH]c(Nc3nnc(-c4ccncc4)s3)nc2c1 | inactive
O=C(Nc1cccc(C(F)(F)F)c1)Nc1nnc(-c2ccncc2)s1 | inactive
Cc1cc(NC(=O)Nc2cccc(-c3ccncc3)n2)ccc1Cl | inactive
CN(C(=O)Nc1ccc2ccccc2c1)c1nnc(-c2ccncc2)s1 | inactive
Cc1cc(NC(=O)Nc2nnc(-c3cccnc3)s2)ccc1F | inactive
O=C(Nc1ccc(-c2nc3ccccc3[nH]2)cc1)Nc1ccc2c(c1)CCCO2 | inactive
O=C(Nc1nnc(-c2ccncc2)s1)Nc1ccc(Cl)c2ccccc12 | inactive
CCOc1ccc(NC(=O)Nc2ccc(-c3nc4ccccc4[nH]3)cc2)cc1 | inactive
